Consider 31 compounds from PubChem BioAssay (Tox21).

SMILES strings stand for the structures. Records with an inconclusive call do not appear. A number with no mark means an inactive call. Unless noted, calls follow the shape of the dose curve; as a rule, active = well fitted cell-killing curve with a large enough effect in the repeat runs; inconclusive = weak or mixed curves; inactive = no such curve, though single readings can be large or run the other way.
% is scaled to controls: 0 for no effect and ±100 for the full control effect.

Sequence of Peroxisome proliferator-activated receptor delta (Homo sapiens) (Q03181 whole entry, looked up): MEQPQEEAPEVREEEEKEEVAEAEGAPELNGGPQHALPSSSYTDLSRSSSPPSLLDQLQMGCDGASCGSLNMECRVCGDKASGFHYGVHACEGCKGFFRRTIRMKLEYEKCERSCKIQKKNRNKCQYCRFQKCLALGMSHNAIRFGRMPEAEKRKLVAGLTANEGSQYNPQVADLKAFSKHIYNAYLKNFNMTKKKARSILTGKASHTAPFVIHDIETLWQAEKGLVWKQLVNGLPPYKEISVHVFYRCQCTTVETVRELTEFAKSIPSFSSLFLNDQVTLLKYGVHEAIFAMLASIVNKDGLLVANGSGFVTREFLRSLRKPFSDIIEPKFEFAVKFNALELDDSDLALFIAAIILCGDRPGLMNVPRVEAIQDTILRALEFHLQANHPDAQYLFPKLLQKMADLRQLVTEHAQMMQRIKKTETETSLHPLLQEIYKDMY

The first assay addresses Peroxisome proliferator-activated receptor delta (Homo sapiens) (UniProt Q03181). Description: qHTS assay to identify small molecule agonists of the peroxisome proliferator-activated receptor delta (PPARd) signaling pathway (AID 743212; calls by dose curve). To be noted: HEK293H PPARd-UAS-bla, beta-lactamase FRET ratio, 17 h; series mostly up to 62.6 µM; activation: at the top concentration. In short, it runs like this:
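Tox21 library screened in GeneBLAzer PPARd UAS-bla HEK293H cells. After compound treatment at 37 C, a FRET-based beta-lactamase substrate was applied for 2 h and fluorescence recorded.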
In general terms: qHTS replaces the single test concentration by a dilution series.
Take `O=Cc1cccc(Br)c1`: the “activation” value is -2.85% [at 81.1 µM].
On the same count and under the same terms, the value for `CN1[C@@H]2CC[C@H]1CC(OC(=O)C(O)c1ccccc1)C2` (some centres not stated) was -0.527%; that for `CCOC(=O)OC(C)OC1=C(C(=O)Nc2ccccn2)N(C)S(=O)(=O)c2ccccc21` (configuration not stated) was 0.0933%.
Still for that read-out and setting: the value for `CC(=O)NC(=O)c1ccccc1O` was 0.0594%.
For `[Ca+2]`, the “activation” value was -3.2%.
On the same count and under the same terms, the figure for `CC(C)(C)C(=O)Oc1ccc(S(=O)(=O)Nc2ccccc2C(=O)NCC(=O)O)cc1` is 2.38%; for `CCCCN1C=CN(C)C1` it is 3.09% [at 29.1 µM]; for `NC(CCC(=O)O)C(=O)O` (configuration not stated) it is -1.75%.
Consider `CC(CC=O)CC(C)(C)C` (configuration not stated), for which the “activation” value is 2.29%.
The same measure, in the same setting: the figure for `CC(=O)c1ccc2ccccc2c1` is 2.22%; for `CN(C)C(=O)Oc1ccc[n+](C)c1` it is -0.365%; for `CCOC(=O)C1=NOC(c2ccccc2)(c2ccccc2)C1` it is -1.51%.
The same measure, in the same setting: the value for `O=S(=O)(O)c1cc(O)c(O)c(S(=O)(=O)O)c1` was 0.474%; that for `CCOc1ccccc1OCC` was 2.28%.
For `COc1ccc2cc1Oc1cc3c(cc1OC)CC[N+](C)(C)[C@H]3Cc1ccc(cc1)Oc1c(OC)c(OC)cc3c1[C@@H](C2)[N+](C)(C)CC3`, the “activation” value is 7.74%.
As to `CCN(Cc1ccccc1)c1ccccc1`, the “activation” value was 1.1%.
In the case of `CN(C)CCN(C)CCN(C)C`, the “activation” value is 0.791%.

Test system in another assay: not listed separately
Description: qHTS assay to identify small molecule antagonists of the peroxisome proliferator-activated receptor delta (PPARd) signaling pathway - cell viability counter screen (AID 743213). Also: nearly all actives have a fitted effect of over 50% in size. The note with it: PPARd-bla HEK293H viability, CellTiter-Glo luminescence, 17 h; series mostly up to 62 µM; viability change, negative = cytotoxic: at the top concentration. The method in brief: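 Luminescence from CellTiter-Glo, added after the bla read and incubated 30 min at room temperature, gives viability of HEK293H PPARd-bla cells exposed to compounds for 17 h at 37 C with 300 nM L165041.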
In the case of `CCCCCCCCN1CCCC1=O`, the “viability change, negative = cytotoxic” value was -11.2%.
On the same count and under the same terms, the value for `CC[N+](C)(CC)CCOC(=O)C1c2ccccc2Oc2ccccc21` was -14.3%; that for `CC(=O)NC(=O)c1ccccc1O` was 1.39%.
The same measure, in the same setting: the figure for `CCCCCCCC1CCCC1=O` (configuration not stated) is 1.78%; for `[Ca+2]` it is -7.39%; for `CN1CC(=O)N/C1=N/C(=O)Nc1cccc(Cl)c1` it is 1.2%.
With `Cc1ccc(-c2ncc(Cl)cc2-c2ccc(S(C)(=O)=O)cc2)cn1`, the “viability change, negative = cytotoxic” value was -4.81%.
On the same count and under the same terms, the value for `CCCCN1C=CN(C)C1` was -13.8% [at 28.9 µM].
On the same count and under the same terms, the figure for `NC(CCC(=O)O)C(=O)O` (configuration not stated) is -1.14%; for `CC(CC=O)CC(C)(C)C` (configuration not stated) it is -6.98%; for `C[N+]1(C)[C@@H]2CC(OC(=O)[C@H](CO)c3ccccc3)C[C@H]1[C@@H]1O[C@@H]12` (some centres not stated) it is 10.3%.
Still for that read-out and setting: the value for `CC(=O)c1ccc2ccccc2c1` was -6.38%; that for `CCCCc1ccc2c(n1)[C@@H](c1ccc(OC)cc1C[C@H](C)C(=O)O)[C@H](C(=O)O)[C@H]2c1ccc2c(c1)OCO2` was 1.83%; that for `CN(C)[C@@H]1C(=O)C(C(=O)NCN2CCCC2)=C(O)[C@@]2(O)C(=O)C3=C(O)c4c(O)cccc4[C@@](C)(O)C3C[C@@H]12` (some centres not stated) was 9.62%.
For the compound `CCOC(=O)C1=NOC(c2ccccc2)(c2ccccc2)C1`, the “viability change, negative = cytotoxic” value was -15.3%.
The same measure, in the same setting: the value for `CC/C=C\CCOC(C)OCC` (configuration not stated) was -4.91%; that for `CCC1C(=O)OCC1Cc1cncn1C` (configuration not stated) was -9.23%.
With `O=S(=O)(O)c1cc(O)c(O)c(S(=O)(=O)O)c1`, the “viability change, negative = cytotoxic” value was 1.53%.
In the case of `CCOc1ccccc1OCC`, the “viability change, negative = cytotoxic” value was 3.44%.
Still for that read-out and setting: the figure for `CCCCCC(=O)OCCc1ccccc1` is 16%.
Turning to `CN(C)CCCN(C)CCCN(C)C`, the “viability change, negative = cytotoxic” value was 14.3%.
Still for that read-out and setting: the value for `COc1ccc2cc1Oc1cc3c(cc1OC)CC[N+](C)(C)[C@H]3Cc1ccc(cc1)Oc1c(OC)c(OC)cc3c1[C@@H](C2)[N+](C)(C)CC3` was 26.8%; that for `CCCCCC(C)N` (configuration not stated) was 8.59%; that for `CCN(Cc1ccccc1)c1ccccc1` was 4.9%.
On the same count and under the same terms, the value for `O=C(CO)[C@@H](O)[C@H](O)[C@@H](O)CO` was -5.88%.
